Measurements as given in the supplement of paper PMC10646978.
± gives the standard deviation.

Columns and labels:
Conditions in all cases: modulator concentration 10 µM
[1] = system: RAW-Dual (murine macrophage reporter line); test: NF-kB reporter (SEAP) activity fold change vs agonist alone; higher = enhanced NF-kB activity
How it was run: (§1)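 RAW-Dual murine macrophage reporter cells were seeded at 50 000 per well in 384-well plates and pre-incubated 1 hour at 37 °C with compound pin-transferred to 10 μM final. After 1 hour, a PRR agonist was added and cells incubated overnight. Supernatant NF-κB (SEAP, QUANTI-Blue, 620 nm absorbance) and IRF (Lucia luciferase, QUANTI-Luc, luminescence) signals were divided by the mean agonist-only control on the same plate to give fold change. Two replicate plates were averaged, with errors by propagation.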

[2] = system: RAW-Dual (murine macrophage reporter line); test: IRF reporter (Lucia luciferase) activity fold change vs agonist alone; higher = enhanced IRF activity
How it was run: as §1

[3] = system: RAW-Dual (murine macrophage reporter line); test: viability score (confluency relative to resting cells, overnight) (fraction); higher = more viable, active = viable (0.7 or more)
How it was run: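 A compound met the cutoff when both of two confluency masks exceeded 70% of resting cells. Those masks were made with IncuCyte software from IncuCyte images of RAW-Dual macrophages treated overnight at 10 μM final. This is the basis of the viability score, which is confluency relative to resting cells.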

[4] = agonist: CpG ODN 1826 0.5 ug/mL

SMILES	NF-kB reporter [1, 4]	NF-kB reporter ([1]; agonist: LPS 0.1 ug/mL)	NF-kB reporter ([1]; agonist: MPLA […])	IRF reporter ([2]; agonist: 3'3'-cGAMP 10 ug/mL)	IRF reporter ([2]; agonist: LPS 0.1 ug/mL)	IRF reporter ([2]; agonist: MPLA […])	viability score [3]
C#CCN[C@@H]1CCc2ccccc21.CS(=O)(=O)O	0.992 ± 0.1	1.03 ± 0.12	1.03 ± 0.031	0.933 ± 0.087	0.913 ± 0.03	0.849 ± 0.1	0.996 (active)
O=C(CSc1nnnn1-c1ccccc1)NC12CC3CC(CC(C3)C1)C2	1.01 ± 0.09	0.967 ± 0.053	0.943 ± 0.059	0.96 ± 0.054	1.12 ± 0.24	0.933 ± 0.058	1.02 (active)
NC(Cc1cc(I)c(Oc2cc(I)c(O)c(I)c2)c(I)c1)C(=O)O (configuration not stated)	0.948 ± 0.23	0.984 ± 0.098	0.94 ± 0.073	0.901 ± 0.036	1.18 ± 0.2	1.12 ± 0.14	1 (active)
O=C(c1ccc2ccccc2n1)N1CCc2ncncc2C1	1.08 ± 0.054	1.04 ± 0.083	0.862 ± 0.044	0.956 ± 0.063	1.09 ± 0.18	1.11 ± 0.27	1.01 (active)
COC(=O)C(NC(=O)C(C)(C)C)C12CC3CC(CC(C3)C1)C2 (configuration not stated)	0.96 ± 0.075	0.892 ± 0.067	0.934 ± 0.094	1.06 ± 0.058	1.38 ± 0.23	1.49 ± 0.3	1.02 (active)
CC(C)NCC(O)COc1ccc(CCOCC2CC2)cc1.Cl (configuration not stated)	0.952 ± 0.13	1.2 ± 0.25	0.968 ± 0.068	0.907 ± 0.032	1.57 ± 0.17	1.31 ± 0.1	0.981 (active)
CCCCc1nc(C)c(CC(=S)N(C)C)c(=O)n1Cc1ccc(-c2ccccc2-c2nnn[nH]2)cc1	0.589 ± 0.025	0.273 ± 0.022	1.36 ± 0.077	0.0858 ± 0.062	3.7 ± 0.2	8.26 ± 0.79	0.139 (inactive)
CSc1nnc(CSc2nc(C)cc(C)n2)n1-c1cccc(C(F)(F)F)c1	0.958 ± 0.041	0.862 ± 0.071	1.17 ± 0.07	0.961 ± 0.053	1.36 ± 0.34	1.37 ± 0.44	0.953 (active)
COC(CNC(=O)C(C)(C)Oc1ccc(Cl)cc1)c1cccc(F)c1 (configuration not stated)	1.27 ± 0.39	1.07 ± 0.055	1.14 ± 0.081	0.96 ± 0.035	0.959 ± 0.16	1.04 ± 0.18	0.973 (active)
CC(O)(CNC(=O)CSc1ccc(F)cc1)c1ccc(-c2ccccc2)cc1 (configuration not stated)	1.02 ± 0.067	0.973 ± 0.092	0.935 ± 0.038	0.685 ± 0.049	1.11 ± 0.072	0.921 ± 0.1	0.992 (active)
COc1ccc(C(C)NC(=O)CCc2nnc3ccc(-c4ccc(C)c(C)c4)nn23)cc1OC (configuration not stated)	1.3 ± 0.23	1.06 ± 0.083	1.4 ± 0.38	0.301 ± 0.14	0.963 ± 0.088	0.623 ± 0.089	1.01 (active)
CCN1C(=O)C(=C2SC(N3CCOCC3)=NC2=O)c2ccccc21	0.991 ± 0.08	1.07 ± 0.079	0.952 ± 0.064	0.949 ± 0.042	1.22 ± 0.13	0.978 ± 0.23	1.01 (active)
CC(C)(CO)NC(=O)C(c1ccccc1)c1ccccc1	1.24 ± 0.14	0.961 ± 0.086	1 ± 0.041	0.937 ± 0.035	0.991 ± 0.051	0.896 ± 0.095	0.996 (active)
CC(C(=O)O)c1ccc(C(=O)c2cccs2)cc1 (configuration not stated)	1.17 ± 0.17	1.08 ± 0.24	0.995 ± 0.065	0.97 ± 0.03	1.22 ± 0.14	1.23 ± 0.14	1.01 (active)
COc1cc2nc(N3CCN(C(=O)c4ccco4)CC3)nc(N)c2cc1OC [Prestw-947]	0.258 ± 0.041	1.09 ± 0.083	1.14 ± 0.11	1.59 ± 0.049	1.28 ± 0.18	1.48 ± 0.33	0.971 (active)
CC(C)(C)C1=CC2(C=C(C(C)(C)C)C1=O)Nc1cccc3cccc(c13)N2	0.874 ± 0.12	1.08 ± 0.062	0.96 ± 0.075	0.754 ± 0.037	1.17 ± 0.11	0.942 ± 0.078	1.01 (active)
COc1cc2nc(N3CCN(C(=O)C4CCCO4)CC3)nc(N)c2cc1OC.Cl.O.O (configuration not stated)	0.675 ± 0.12	0.937 ± 0.069	0.863 ± 0.052	0.963 ± 0.029	1.09 ± 0.094	1.16 ± 0.2	0.996 (active)
CC(C)(C)NCC(O)COc1cccc2c1CC(O)C(O)C2 (configuration not stated)	1.26 ± 0.3	1 ± 0.11	1.05 ± 0.095	0.919 ± 0.045	1.04 ± 0.16	0.968 ± 0.17	0.931 (active)
CC(NC(=O)COc1ccc(C=NNC(=O)c2ccccc2O)cc1)c1ccccc1 (configuration not stated)	1.05 ± 0.13	1.03 ± 0.065	1.02 ± 0.061	0.985 ± 0.028	1.63 ± 0.23	1.2 ± 0.1	1.01 (active)
CC(C)CN(C[C@@H](O)[C@H](Cc1ccccc1)NC(=O)O[C@H]1CCOC1)S(=O)(=O)c1ccc(N)cc1	1.51 ± 0.36	1.4 ± 0.43	1.63 ± 0.097	0.918 ± 0.028	1.29 ± 0.33	1.22 ± 0.14	0.998 (active)
CC(=NNC(=O)CSc1nc2ccccc2n1Cc1ccccc1)c1ccc(Cl)cc1	0.846 ± 0.068	0.923 ± 0.089	1 ± 0.1	0.979 ± 0.046	1.4 ± 0.081	1.36 ± 0.16	1.02 (active)
O=C(Nc1ccc(S(=O)(=O)Nc2ccc(F)cc2)cc1)C(F)(F)F	0.992 ± 0.11	1.03 ± 0.069	0.93 ± 0.061	1.12 ± 0.027	1.37 ± 0.22	1.14 ± 0.098	1.01 (active)
Cc1cc(I)cc2c1NC(c1cccc([N+](=O)[O-])c1)C1CC=CC21 (configuration not stated)	0.921 ± 0.079	0.795 ± 0.058	0.867 ± 0.089	0.497 ± 0.039	1.17 ± 0.23	1.13 ± 0.25	1.02 (active)
CS(=O)(=O)N(CC(=O)NCCSCc1cccc(Cl)c1)c1ccc(Cl)cc1	0.893 ± 0.093	0.962 ± 0.079	0.964 ± 0.044	0.904 ± 0.13	1.07 ± 0.062	0.902 ± 0.081	1 (active)
CC(C)(C(=O)O)c1ccc(C(O)CCCN2CCC(C(O)(c3ccccc3)c3ccccc3)CC2)cc1.Cl (configuration not stated)	1.47 ± 0.22	1.28 ± 0.39	1.01 ± 0.067	0.924 ± 0.029	1.05 ± 0.48	1.19 ± 0.09	0.983 (active)
O=c1[nH]c2ccccc2n1CCN1CCN(c2cccc(C(F)(F)F)c2)CC1	0.278 ± 0.037	0.403 ± 0.097	0.448 ± 0.028	0.953 ± 0.034	1.24 ± 0.34	1.51 ± 0.2	0.915 (active)
